From PubChem BioAssay (NCATS)
Records with an inconclusive call do not appear. Values without a mark were called inactive. Calls come from the whole dose curve; as a rule, active = well fitted curve in the direction sought with a large enough effect; inconclusive = small, poorly fitted or top-dose-only effect, or another doubt; inactive = no such curve, though single readings can be large; an effect the other way counts as inactive or inconclusive.

assay: qHTS of pediatric cancer cell lines to identify multiple opportunities for drug repurposing: Primary screen for MG 63 (6-TG R) cells (AID 1347105); conditions: MG 63 (6-TG R) viability, CellTiter-Glo, 48 h; series mostly up to 46 µM; activity change, negative = cytotoxic: at the top concentration; note: nearly all actives have a fitted effect of over 50% in size
Summary of the method: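 Viability was measured as metabolically active cells after 48 hours of treatment, read by CellTiter-Glo luminescence. Compounds were tested at multiple final concentrations, giving concentration-response curves.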
% is set by controls: 0 for no effect and ±100 for the full control effect.

Going from `O=c1ccc2ccccc2o1` to `OCc1ccccc1O`, the “activity change, negative = cytotoxic” value rises from -20.1% to -9.5%.

Going from `CCOC(=O)/C=C(C)/C=C/C=C(C)/C=C/c1c(C)cc(OC)c(C)c1C` to `CCOC(=O)COc1ccc2c(C)c(CCN(CC)CC)c(=O)oc2c1Cl`, the “activity change, negative = cytotoxic” value rises from -22.2% to -21.6%.

Compared with `CC(C)COC(=O)c1ccc(N)cc1`, `CCOc1ccc(NC(=O)CC(C)O)cc1` (centres undefined) is lower in “activity change, negative = cytotoxic” value: 2.14% for the first, -8.65% for the second.

First: OC(CCN1CCCCC1)(c1ccccc1)c1ccccc1
Second: CC(=O)OCC(=O)NCCCOc1cccc(CN2CCCCC2)c1
The “activity change, negative = cytotoxic” value of the first is higher: -5.04% for the first, -11.5% for the second.

Going from `O=C1OCCN1/N=C/c1ccc([N+](=O)[O-])o1` to `O=c1[nH]c(=O)n([C@H]2CCCO2)cc1F`, the “activity change, negative = cytotoxic” value falls from 47.6% to -2.19%.

First: C[C@]12CCC(=O)C=C1[C@@H]1C[C@@H]1[C@H]1[C@@H]3[C@@H]4C[C@@H]4[C@@]4(CCC(=O)O4)[C@@]3(C)CC[C@@H]12
Second: COC(=O)[C@@H]1CC2=CC(=O)CC[C@]2(C)[C@@]23O[C@@H]2C[C@@]2(C)[C@@H](CC[C@@]24CCC(=O)O4)[C@H]13
The “activity change, negative = cytotoxic” value of the first is lower: -15.7% for the first, -5.13% for the second.

First: CN(C(=O)CN(CCO)CC(=O)N(C)C(C)(C)Cc1ccccc1)C(C)(C)Cc1ccccc1
Second: CC[N+](CC)(CCNC(=O)C(=O)NCC[N+](CC)(CC)Cc1ccccc1Cl)Cc1ccccc1Cl
The “activity change, negative = cytotoxic” value of the first is lower: -19.1% for the first, 0.209% for the second.

First: CCCCN1CCCC1C(=O)Nc1c(C)cc(C)cc1C (centres undefined)
Second: Cc1cc(O)c(C(C)C)cc1Cl
The “activity change, negative = cytotoxic” value of the first is lower: -13.8% for the first, 0.16% for the second.

Compared with `CC1=C(C(=O)O)N2C(=O)[C@@H](NC(=O)[C@H](N)c3ccc(O)cc3)[C@H]2SC1`, `C[C@H]1[C@H](NC(=O)/C(=N/OC(C)(C)C(=O)O)c2csc(N)n2)C(=O)N1S(=O)(=O)O` (stereo in doubt) is lower in “activity change, negative = cytotoxic” value: 9.81% for the first, -15.3% for the second.

Compared with `C[C@H](O)C(=O)Nc1c(I)c(C(=O)NC(CO)CO)c(I)c(C(=O)NC(CO)CO)c1I`, `CC[C@@H](CO)NCCN[C@@H](CC)CO` is higher in “activity change, negative = cytotoxic” value: -14.9% for the first, -12% for the second.

Compared with `C[C@H](CCC(=O)O)[C@H]1CC[C@H]2[C@@H]3C(=O)C[C@@H]4CC(=O)CC[C@]4(C)[C@H]3CC(=O)[C@]12C`, `C=C1C(=C/C=C2\CCC[C@]3(C)[C@@H]([C@H](C)/C=C/[C@@H](O)C4CC4)CC[C@@H]23)C[C@@H](O)C[C@@H]1O` is higher in “activity change, negative = cytotoxic” value: -4.54% for the first, -4.42% for the second.

First: CC(O)(P(=O)(O)O)P(=O)(O)O
Second: CCC(=O)c1c(O)cc(O)cc1O
The “activity change, negative = cytotoxic” value of the first is higher: -12.8% for the first, -21.1% for the second.

Compared with `CCCCc1nc(Cl)c(CO)n1Cc1ccc(-c2ccccc2-c2nn[nH]n2)cc1`, `CC(Cc1cccc(C(F)(F)F)c1)NCCOC(=O)c1ccccc1` (centres undefined) is lower in “activity change, negative = cytotoxic” value: 1.7% for the first, -17% for the second.

First: CC(C)(Oc1ccc(Cl)cc1)C(=O)O
Second: C/C=C/c1ccc(OC)cc1
The “activity change, negative = cytotoxic” value of the first is lower: -15.8% for the first, -10.8% for the second.

Going from `CNCC[C@@H](Oc1ccccc1C)c1ccccc1` to `CN1[C@@H]2CC[C@H]1CC(OC(=O)c1c[nH]c3ccccc13)C2` (some centres undefined), the “activity change, negative = cytotoxic” value falls from -8.41% to -24%.

Compared with `CCCCS(=O)(=O)N[C@@H](Cc1ccc(OCCCCC2CCNCC2)cc1)C(=O)O`, `CCCCCCc1ccc(O)cc1O` is lower in “activity change, negative = cytotoxic” value: -18.7% for the first, -23.2% for the second.

Going from `CC1(C)O[C@@H]2[C@@H](CO[C@@]3(COS(N)(=O)=O)OC(C)(C)O[C@@H]23)O1` to `C#C[C@]1(OC(C)=O)CC[C@H]2[C@@H]3CCC4=C[C@@H](OC(C)=O)CC[C@@H]4[C@H]3CC[C@@]21C`, the “activity change, negative = cytotoxic” value rises from -18% to -3.47%.

Compared with `NC(CS)C(=O)O` (centres undefined), `CCN(CC)C(=O)N1CCN(C)CC1` is lower in “activity change, negative = cytotoxic” value: 1.82% for the first, -19.4% for the second.

With `Cc1nc2n(c(=O)c1CCN1CCC(c3noc4cc(F)ccc34)CC1)CCC[C@H]2O` the “activity change, negative = cytotoxic” value was -13.7% [at 16.1 µM].

assay: qHTS of pediatric cancer cell lines to identify multiple opportunities for drug repurposing: Primary screen for control Hh wild type fibroblast cells (AID 1347106); conditions: Hh wild-type fibroblast viability, CellTiter-Glo luminescence, 48 h; series mostly up to 46 µM; activity change, negative = cytotoxic: at the top concentration;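 note: a drop in luminescence marks cytotoxicity and a rise apparent proliferation; nearly all actives have a fitted effect of over 55% in size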
Summary of the method: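 Viability after 48 h compound treatment at 37C, 500-1,000 cells/well, read as ATP luminescence with CellTiter-Glo. Primary screens used 11-point (MIPE, 0.78 nM-46 µM) or 8-point (NPC, 0.59 nM-46 µM) final concentrations; follow-up screens used 11-point dilutions.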

Going from `O=c1ccc2ccccc2o1` to `OCc1ccccc1O`, the “activity change, negative = cytotoxic” value rises from 0.429% to 6.85%.

First: CCOC(=O)/C=C(C)/C=C/C=C(C)/C=C/c1c(C)cc(OC)c(C)c1C
Second: CCOC(=O)COc1ccc2c(C)c(CCN(CC)CC)c(=O)oc2c1Cl
The “activity change, negative = cytotoxic” value of the first is higher: 7.23% for the first, -5.89% for the second.

Compared with `CC(C)COC(=O)c1ccc(N)cc1`, `CCOc1ccc(NC(=O)CC(C)O)cc1` (centres undefined) is higher in “activity change, negative = cytotoxic” value: 0.576% for the first, 7.13% for the second.

Going from `OC(CCN1CCCCC1)(c1ccccc1)c1ccccc1` to `CC(=O)OCC(=O)NCCCOc1cccc(CN2CCCCC2)c1`, the “activity change, negative = cytotoxic” value falls from 13.5% to 7.8%.

Going from `O=C1OCCN1/N=C/c1ccc([N+](=O)[O-])o1` to `O=c1[nH]c(=O)n([C@H]2CCCO2)cc1F`, the “activity change, negative = cytotoxic” value rises from -3.11% to -2.4%.

Compared with `C[C@]12CCC(=O)C=C1[C@@H]1C[C@@H]1[C@H]1[C@@H]3[C@@H]4C[C@@H]4[C@@]4(CCC(=O)O4)[C@@]3(C)CC[C@@H]12`, `COC(=O)[C@@H]1CC2=CC(=O)CC[C@]2(C)[C@@]23O[C@@H]2C[C@@]2(C)[C@@H](CC[C@@]24CCC(=O)O4)[C@H]13` is higher in “activity change, negative = cytotoxic” value: 6.47% for the first, 17.5% for the second.

Compared with `CN(C(=O)CN(CCO)CC(=O)N(C)C(C)(C)Cc1ccccc1)C(C)(C)Cc1ccccc1`, `CC[N+](CC)(CCNC(=O)C(=O)NCC[N+](CC)(CC)Cc1ccccc1Cl)Cc1ccccc1Cl` is higher in “activity change, negative = cytotoxic” value: 4.35% for the first, 13% for the second.

Compared with `CCCCN1CCCC1C(=O)Nc1c(C)cc(C)cc1C` (centres undefined), `Cc1cc(O)c(C(C)C)cc1Cl` is higher in “activity change, negative = cytotoxic” value: -5.3% for the first, 12.9% for the second.

Compared with `CC1=C(C(=O)O)N2C(=O)[C@@H](NC(=O)[C@H](N)c3ccc(O)cc3)[C@H]2SC1`, `C[C@H]1[C@H](NC(=O)/C(=N/OC(C)(C)C(=O)O)c2csc(N)n2)C(=O)N1S(=O)(=O)O` (stereo in doubt) is higher in “activity change, negative = cytotoxic” value: 2.81% for the first, 7.95% for the second.

Going from `C[C@H](O)C(=O)Nc1c(I)c(C(=O)NC(CO)CO)c(I)c(C(=O)NC(CO)CO)c1I` to `CC[C@@H](CO)NCCN[C@@H](CC)CO`, the “activity change, negative = cytotoxic” value rises from 1.3% to 3.53%.

Compared with `C[C@H](CCC(=O)O)[C@H]1CC[C@H]2[C@@H]3C(=O)C[C@@H]4CC(=O)CC[C@]4(C)[C@H]3CC(=O)[C@]12C`, `C=C1C(=C/C=C2\CCC[C@]3(C)[C@@H]([C@H](C)/C=C/[C@@H](O)C4CC4)CC[C@@H]23)C[C@@H](O)C[C@@H]1O` is higher in “activity change, negative = cytotoxic” value: -2.26% for the first, 9.95% for the second.

Compared with `CC(O)(P(=O)(O)O)P(=O)(O)O`, `CCC(=O)c1c(O)cc(O)cc1O` is lower in “activity change, negative = cytotoxic” value: 16.9% for the first, 4.19% for the second.

Compared with `CCCCc1nc(Cl)c(CO)n1Cc1ccc(-c2ccccc2-c2nn[nH]n2)cc1`, `CC(Cc1cccc(C(F)(F)F)c1)NCCOC(=O)c1ccccc1` (centres undefined) is higher in “activity change, negative = cytotoxic” value: -1.01% for the first, 0.316% for the second.

Compared with `CC(C)(Oc1ccc(Cl)cc1)C(=O)O`, `C/C=C/c1ccc(OC)cc1` is lower in “activity change, negative = cytotoxic” value: 3.81% for the first, -2.48% for the second.

Going from `CNCC[C@@H](Oc1ccccc1C)c1ccccc1` to `CN1[C@@H]2CC[C@H]1CC(OC(=O)c1c[nH]c3ccccc13)C2` (some centres undefined), the “activity change, negative = cytotoxic” value rises from -2.08% to 10.3%.

First: CCCCS(=O)(=O)N[C@@H](Cc1ccc(OCCCCC2CCNCC2)cc1)C(=O)O
Second: CCCCCCc1ccc(O)cc1O
The “activity change, negative = cytotoxic” value of the first is higher: 16.4% for the first, -1.75% for the second.

Going from `CC1(C)O[C@@H]2[C@@H](CO[C@@]3(COS(N)(=O)=O)OC(C)(C)O[C@@H]23)O1` to `C#C[C@]1(OC(C)=O)CC[C@H]2[C@@H]3CCC4=C[C@@H](OC(C)=O)CC[C@@H]4[C@H]3CC[C@@]21C`, the “activity change, negative = cytotoxic” value rises from 5.06% to 13.7%.

Compared with `NC(CS)C(=O)O` (centres undefined), `CCN(CC)C(=O)N1CCN(C)CC1` is higher in “activity change, negative = cytotoxic” value: 8.57% for the first, 10.1% for the second.

In the case of `Cc1nc2n(c(=O)c1CCN1CCC(c3noc4cc(F)ccc34)CC1)CCC[C@H]2O`, the “activity change, negative = cytotoxic” value is reported as -0.951% [at 16.1 µM].
